# Source: PubChem BioAssay
# Values without a mark were called inactive. For some assays here: Measured potencies and affinities stand elsewhere. Calls of active or inactive are those of the source. Unless noted, no rule for the calls is given here.
# Key:
# [1] = antimalarial activity against Dd2 strain (AID 2302;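 active = growth inhibition above 50% at the single 2 µM test dose, taken to imply half-maximal potency below 2 µM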;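 also: 0% = DMSO untreated growth and 100% = chloroquine plus artemisinin killed control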); details: P. falciparum Dd2 in RBCs, LDH growth readout, 72 h; at 2 µM; hits give high values
# [2] = HepG2 cytotoxicity, primary screen, cytotoxicity control for P. falciparum antimalarial project, cell-based, ATP luminescence (AID 2303;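 active = inhibition above 50%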;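 also: 0% = DMSO wells and 100% = digitonin-killed cells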); details: HepG2 viability, 24-48 h, at 10 µM, hits give high values
# [3] = target: L-lactate dehydrogenase (Plasmodium falciparum (isolate CDC / Honduras)) (UniProt Q27743); test: PfLDH activity inhibition – cell lysate, 3D7 strain, counter-screen for P. falciparum growth inhibition project (AID 2304);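 also: 0% = vehicle and 100% = reference inhibitor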; details: P. falciparum 3D7 crude extract, LDH APAD/NBT absorbance; at 2 µM; hits give high values
# Sequence of L-lactate dehydrogenase (Plasmodium falciparum (isolate CDC / Honduras)) (Q27743 whole entry, looked up): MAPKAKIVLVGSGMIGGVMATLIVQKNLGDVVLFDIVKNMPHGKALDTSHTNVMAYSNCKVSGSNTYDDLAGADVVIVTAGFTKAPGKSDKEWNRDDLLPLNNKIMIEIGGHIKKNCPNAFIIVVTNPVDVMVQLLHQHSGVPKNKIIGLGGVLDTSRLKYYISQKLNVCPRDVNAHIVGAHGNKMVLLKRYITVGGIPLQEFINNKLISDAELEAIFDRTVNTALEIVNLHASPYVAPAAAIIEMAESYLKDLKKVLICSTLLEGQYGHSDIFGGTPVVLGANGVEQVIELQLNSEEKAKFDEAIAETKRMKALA
# [4] = inhibition of 3D7 malaria parasite growth – strain 3D7 (AID 2306);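 also: 0% = DMSO wells and 100% = chloroquine plus artemisinin control wells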; details: P. falciparum 3D7 erythrocytic growth, LDH absorbance, 72 h; at 2 µM; hits give high values
# [5] = target: Calcium-dependent protein kinase 1 (Plasmodium falciparum (isolate 3D7)) (UniProt P62344); test: PfCDPK1 kinase inhibitors, biochemical, TCAMS library (AID 1159585; cut-off not given, nearly all actives have IC50 up to about 0.98 µM;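 also: inhibitors leave more ATP so luminescence rises with inhibition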); details: recombinant PfCDPK1, Kinase-Glo ATP depletion luminescence
# Sequence of Calcium-dependent protein kinase 1 (Plasmodium falciparum (isolate 3D7)) (P62344 whole entry, looked up): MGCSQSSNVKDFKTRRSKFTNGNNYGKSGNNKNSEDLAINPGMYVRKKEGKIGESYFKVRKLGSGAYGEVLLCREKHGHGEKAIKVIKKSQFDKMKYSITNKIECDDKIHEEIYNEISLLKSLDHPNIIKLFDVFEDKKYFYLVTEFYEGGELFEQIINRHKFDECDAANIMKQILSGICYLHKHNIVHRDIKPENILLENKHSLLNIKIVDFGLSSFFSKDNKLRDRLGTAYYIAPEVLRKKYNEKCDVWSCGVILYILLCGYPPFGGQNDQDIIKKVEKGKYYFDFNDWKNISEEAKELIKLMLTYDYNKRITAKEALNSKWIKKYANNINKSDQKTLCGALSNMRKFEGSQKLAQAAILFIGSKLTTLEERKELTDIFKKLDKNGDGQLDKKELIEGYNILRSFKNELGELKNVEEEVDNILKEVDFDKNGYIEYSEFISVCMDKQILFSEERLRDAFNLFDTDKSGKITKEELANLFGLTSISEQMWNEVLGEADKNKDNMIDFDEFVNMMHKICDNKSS
# [6] = target: Plasmodium falciparum protein kinase 6 (PK6, PF3D7_1337100) (UniProt Q8IDW1); test: PfPK6 kinase inhibitors, biochemical, TCAMS library (AID 1159586); details: recombinant PfPK6, Kinase-Glo ATP depletion luminescence
# Sequence of Plasmodium falciparum protein kinase 6 (PK6, PF3D7_1337100) (Q8IDW1 1-305): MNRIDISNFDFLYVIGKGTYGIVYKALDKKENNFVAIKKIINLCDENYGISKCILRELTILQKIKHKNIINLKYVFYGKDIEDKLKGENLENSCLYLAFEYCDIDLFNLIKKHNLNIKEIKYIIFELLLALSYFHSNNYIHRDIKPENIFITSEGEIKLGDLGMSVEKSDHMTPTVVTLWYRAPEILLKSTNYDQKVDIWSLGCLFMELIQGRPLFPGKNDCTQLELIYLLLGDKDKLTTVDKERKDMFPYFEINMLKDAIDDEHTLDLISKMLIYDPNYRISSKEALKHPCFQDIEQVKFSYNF
# [7] = target: Protein kinase 7 (PK7), Plasmodium falciparum 3D7 (PF3D7_0213400) (UniProt Q7YTF7); test: inhibition of Plasmodium PK7 catalytic activity – biochemical, TCAMS antimalarial set, Kinase-Glo luminescence (AID 1159587); details: recombinant PfPK7, Kinase-Glo ATP depletion luminescence
# Sequence of Protein kinase 7 (PK7), Plasmodium falciparum 3D7 (PF3D7_0213400) (Q7YTF7 1-343): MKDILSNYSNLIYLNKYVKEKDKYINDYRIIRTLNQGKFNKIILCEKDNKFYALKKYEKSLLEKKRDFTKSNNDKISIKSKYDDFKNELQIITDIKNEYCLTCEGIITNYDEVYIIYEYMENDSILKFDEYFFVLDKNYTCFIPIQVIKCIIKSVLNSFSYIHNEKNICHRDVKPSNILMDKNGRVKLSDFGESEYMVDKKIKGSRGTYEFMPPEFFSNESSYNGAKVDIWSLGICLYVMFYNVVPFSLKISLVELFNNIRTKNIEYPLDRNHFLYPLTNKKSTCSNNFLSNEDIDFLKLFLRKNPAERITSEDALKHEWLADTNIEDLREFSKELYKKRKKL
# [8] = target: Calcium-dependent protein kinase 4 (Plasmodium falciparum (isolate 3D7)) (UniProt Q8IBS5); test: PfCDPK4 kinase inhibitors, biochemical, TCAMS library (AID 1159588; cut-off not given, nearly all actives have IC50 up to about 0.91 µM); details: recombinant PfCDPK4, Kinase-Glo ATP depletion luminescence
# Sequence of Calcium-dependent protein kinase 4 (Plasmodium falciparum (isolate 3D7)) (Q8IBS5 whole entry, looked up): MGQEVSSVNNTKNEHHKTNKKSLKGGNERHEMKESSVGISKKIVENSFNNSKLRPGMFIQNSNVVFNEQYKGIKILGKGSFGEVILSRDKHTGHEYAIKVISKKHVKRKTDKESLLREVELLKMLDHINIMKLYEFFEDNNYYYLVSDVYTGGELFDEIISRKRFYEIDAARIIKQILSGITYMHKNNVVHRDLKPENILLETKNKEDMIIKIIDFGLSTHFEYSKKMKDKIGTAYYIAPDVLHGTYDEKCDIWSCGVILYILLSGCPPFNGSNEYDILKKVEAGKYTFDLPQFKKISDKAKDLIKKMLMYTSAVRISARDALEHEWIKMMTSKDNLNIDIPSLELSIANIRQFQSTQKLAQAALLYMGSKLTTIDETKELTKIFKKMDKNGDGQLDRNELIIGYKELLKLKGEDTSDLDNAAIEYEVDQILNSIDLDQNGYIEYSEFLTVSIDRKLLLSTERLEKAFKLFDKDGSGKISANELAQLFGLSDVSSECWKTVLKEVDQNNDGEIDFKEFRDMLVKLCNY
Compound,growth inhibition [1],inhibition [2],inhibition [3] [%],growth inhibition [4],outcome [5],outcome [6],outcome [7],outcome [8]
Cc1cc(OCCCN2CCCCC2C)ccc1NC(=O)COc1ccc(Cl)cc1C(=O)c1cc(Cl)cc(C#N)c1 (stereo unspecified),14%,23%,-2,91% (active),inactive,inactive,inactive,inactive
Cc1ccc(NC(=O)c2ccc(NCCCN(C)Cc3ccccc3)c([N+](=O)[O-])c2)cc1F,61% (active),12%,-7,101% (active),inactive,inactive,inactive,inactive
Cc1cc(Nc2cc(Cl)cc(Cl)c2)nc(N)n1,28%,-12%,3,94% (active),inactive,inactive,inactive,inactive
COc1ccc(NC(=O)Nc2cccc(-c3ccc(-c4nc5ccc(C(F)(F)F)cc5[nH]4)cc3)c2)cc1,29%,46%,6,101% (active),inactive,inactive,inactive,inactive
FC(F)(F)c1cccc(Nc2nc(-n3ccnc3)nc(-n3ccnc3)n2)c1,9%,5%,1,97% (active),inactive,inactive,inactive,inactive
CCOC(=O)c1ccc(N2CCN(c3cc(Cl)ccc3C)CC2)c(NC(=O)Nc2ccc(Cl)c(Cl)c2)c1,99% (active),10%,-5,99% (active),inactive,inactive,inactive,inactive
O=C(NCCNc1ccnc(Nc2ccc(F)cc2)n1)Nc1ccc2c(c1)OCO2,3%,15%,0,97% (active),inactive,inactive,inactive,inactive
CN1CCN(c2nc(NCCc3ccc(O)cc3)nc(NCc3ccccc3-c3ccc(C(F)(F)F)cc3)n2)CC1,82% (active),35%,6,90% (active),inactive,inactive,inactive,inactive
COc1cc(-c2cc3cc(Cl)c(Cl)cc3[nH]2)ccc1C(=O)NCCC1CCCN1C (stereo unspecified),41%,20%,-5,91% (active),inactive,inactive,inactive,inactive
COc1cccc2c(NN=Cc3ccc([N+](=O)[O-])cc3)ccnc12,16%,25%,-3,92% (active),inactive,inactive,inactive,inactive
C=C[C@H]1CN(CCCCCCC)CC[C@H]1CC(=O)Nc1cnnc2ccc(OC)cc12,100% (active),12%,3,101% (active),inactive,inactive,inactive,inactive
COc1ccc(CNC2CCN(C)CC2)cc1-c1ccc(S(=O)(=O)NCCc2ccccn2)s1,12%,6%,3,100% (active),inactive,inactive,inactive,inactive
Nc1nc(N)c2c(Cc3ccccc3)cccc2n1,3%,68% (active),-7,94% (active),inactive,inactive,inactive,inactive
O=C(O[C@H]1CN[C@H](C#Cc2cc3c(Nc4ccc(OCc5cccc(F)c5)c(Cl)c4)ncnc3s2)C1)N1CCCC1,67% (active),11%,-7,99% (active),inactive,inactive,inactive,inactive
CC(C)(C)c1ccc2nccc(Nc3cccc(O)c3)c2c1,100% (active),8%,0,99% (active),inactive,inactive,inactive,inactive
COc1ccc(O)c(Cc2cnc3nc(N)[nH]c(=O)c3c2C)c1,6%,30%,-5,96% (active),inactive,inactive,inactive,inactive
Cc1nnc(N2C(=N)SC(=Cc3ccc(-c4ccc(OC(F)(F)F)cc4)o3)C2=O)s1,58% (active),37%,-7,85% (active),inactive,inactive,inactive,inactive
c1ccc(CN2CCC(NCc3ccc(-c4cncc5ccccc45)cc3)CC2)cc1,19%,21%,-3,98% (active),inactive,inactive,inactive,inactive
CN(C)Cc1cccc(-c2ccc(NC(=O)c3ccc4c(=O)n(CCN5CCCCC5)cnc4c3)cc2)c1,67% (active),23%,-1,101% (active),inactive,inactive,inactive,inactive

Compound,growth inhibition [1],inhibition [2],inhibition [3] [%],growth inhibition [4],outcome [5],outcome [6],outcome [7],outcome [8]
O=C(Nc1ccc(Cl)cc1)Nc1cccc(-c2cccc(-c3nc4ccccc4[nH]3)c2)c1,56% (active),70% (active),0,100% (active),inactive,inactive,inactive,inactive
O=c1[nH]c2ccc3[nH]cccc3c2c1C=Nc1ccc(Cn2ccnc2)cc1,85% (active),33%,1,101% (active),inactive,inactive,inactive,inactive
Oc1ccc(CCNc2nc(NCc3ccccc3-c3ccccc3)nc(N3CCCNCC3)n2)cc1,20%,26%,-5,95% (active),inactive,inactive,inactive,inactive
COc1ccc(NC(=O)Nc2ccc(-c3ccc(-c4nc5ccccc5[nH]4)cc3)cc2)cc1,27%,22%,5,100% (active),inactive,inactive,inactive,inactive
O=C(Nc1cccc(CN2CCCN(Cc3ccc(O)cc3)CC2)c1)c1cccc(F)c1,4%,22%,-2,92% (active),inactive,inactive,inactive,inactive
Cc1cccc2[nH]c(-c3ccc(-c4cccc(NC(=O)Nc5ccc(Cl)c(Cl)c5)c4)s3)nc12,36%,46%,-1,101% (active),inactive,inactive,inactive,inactive
CC[C@H](C)CNC(=O)c1ccc(-c2cccc(CN3CCC(N4CCCC4)CC3)c2)nc1,7%,-1%,-7,91% (active),inactive,inactive,inactive,inactive
CCC(C)NS(=O)(=O)c1ccc2nc(Nc3ccc(C)cc3)n([C@H](C)C(C)(C)C)c2c1 (stereo partly specified),98% (active),2%,0,98% (active),inactive,inactive,inactive,inactive
O=C(Nc1ccc(Oc2ccccc2)cc1)N(Cc1ccc(-c2cccc(CN3CCNCC3)c2)cc1)C1CCN(Cc2ccccc2)CC1,53% (active),10%,-1,93% (active),inactive,inactive,inactive,inactive
Cn1cc(-c2ccccc2C(=O)O)c(=O)c2cc(Cl)ccc21,-4%,16%,-1,89% (active),inactive,inactive,inactive,inactive
Cc1ccc(C2CCN(CCCCNC(=O)c3ccc(-c4ccc(C#N)cc4)cc3)CC2)c(O)c1,90% (active),45%,-3,100% (active),inactive,inactive,inactive,inactive
O=C(NC(c1ccccc1)c1ccc2cccnc2c1O)c1ccccc1 (stereo unspecified),63% (active),53% (active),-4,94% (active),inactive,inactive,inactive,inactive
Cc1nnsc1C(=O)Nc1cccc(-c2cccc(-c3nc4c(C)cccc4[nH]3)c2)c1,80% (active),22%,4,99% (active),inactive,inactive,inactive,inactive
COc1cc(O)c2c(=O)c(OC)c(-c3cccc(Cl)c3OCC(=O)O)oc2c1OC,-2%,-6%,-1,100% (active),inactive,inactive,inactive,inactive
CN(Cc1cccc(F)c1)C1CCCN(c2cc(NC(=O)c3ccccc3)ccn2)C1 (stereo unspecified),50% (active),3%,-3,93% (active),inactive,inactive,inactive,inactive
N#Cc1ccc2c(c1)CCN(CCC1CCC(NC(=O)c3cc4cccc(Cl)c4[nH]3)CC1)CC2 (stereo unspecified),78% (active),34%,0,99% (active),inactive,inactive,inactive,inactive
CCOc1ccc2c(NN=Cc3cccc([N+](=O)[O-])c3)cc(C)nc2c1,97% (active),4%,3,100% (active),inactive,inactive,inactive,inactive
CC(C)(C)NCC(O)COc1ccc(Cl)cc1C1=NNC(=O)CC1 (stereo unspecified),-1%,6%,-2,96% (active),inactive,inactive,inactive,inactive
